Only a selection was taken, and hits are over-represented in it overall.
miR-122 inh: miR-122 sensor activation. Huh7 psiCHECK-miR122 Renilla luciferase sensor, 48 h. activation, % at 12.5 µM. 340,000 tested, 0.14% active;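 active means mean activation of 30% or more, with every replicate also reaching 30%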;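 further: higher luciferase signal means stronger suppression of miR-122 activity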
Large screens that a line does not name were inactive.

C/C=C/c1ccc([C@@H]2[C@@H](CN(C(=O)COC)C(C)C)N(C(C)=O)[C@H]2CO)cc1	miR-122 inh 50.0
C[C@H](CO)N1C[C@H](C)[C@H](CN(C)Cc2ccc(C(=O)Nc3ccccc3N)cc2)Oc2ccc(NC(=O)C3CCCCC3)cc2CC1=O	none
CO[C@@H]1CN(C)C(=O)c2ccc(NC(=O)Nc3cccc(F)c3)cc2OC[C@@H](C)N(C)C[C@@H]1C	none
COc1cccc(C(=O)Nc2cc([N+](=O)[O-])ccc2N2CCN(C)CC2)c1	none
C[C@@H]1CN([C@H](C)CO)C(=O)c2cc(C#Cc3cccc(F)c3)cnc2O[C@@H]1CN(C)CC1CCCC1	none
CC(C)C#Cc1ccc2c(c1)O[C@H](CN(C)C(=O)CN(C)C)[C@@H](C)CN([C@@H](C)CO)S2(=O)=O	none
CNC[C@H]1Oc2ncc(C#CCC3CCCC3)cc2C(=O)N([C@H](C)CO)C[C@H]1C	none
COc1cccc(NC(=O)N(C)C[C@H]2Oc3ncc(C#Cc4ccccc4)cc3C(=O)N([C@H](C)CO)C[C@@H]2C)c1	none
C[C@@H]1CN([C@@H](C)CO)S(=O)(=O)c2ccc(-c3ccncc3)cc2O[C@@H]1CN(C)C(=O)C1CC1	none
C[C@H]1CN([C@@H](C)CO)C(=O)c2cc(-c3cccc(F)c3)cnc2O[C@H]1CN(C)Cc1ccncc1	none
COCC#Cc1cnc2c(c1)C(=O)N([C@H](C)CO)C[C@@H](C)[C@@H](CN(C)C(=O)Nc1c(C)noc1C)O2	none
CC(C)NC(=O)N(C)C[C@H]1Oc2ncc(C3=CCCCC3)cc2C(=O)N([C@H](C)CO)C[C@H]1C	none
C/C=C/c1cnc2c(c1)C(=O)N([C@H](C)CO)C[C@H](C)[C@@H](CN(C)S(=O)(=O)c1ccc(C)cc1)O2	none
C[C@@H]1CN([C@H](C)CO)C(=O)c2cc(-c3ccccc3F)cnc2O[C@H]1CN(C)Cc1ccccc1F	none
C[C@@H]1CN([C@@H](C)CO)S(=O)(=O)c2ccc(-c3cncnc3)cc2O[C@H]1CN(C)C(=O)Cc1ccncc1	none
C[C@@H]1CN([C@@H](C)CO)C(=O)c2cc(-c3ccccc3F)cnc2O[C@H]1CN(C)C(=O)NC1CCCCC1	none
COc1ccc(C#Cc2ccc3c(c2)O[C@H](CN(C)C)[C@H](C)CN([C@H](C)CO)S3(=O)=O)cc1	none
COCC(=O)N(C)C[C@H]1Oc2ncc(/C=C/c3ccccc3)cc2C(=O)N([C@H](C)CO)C[C@H]1C	none
COc1ccc(CN(C)C[C@@H]2OCCCC[C@H](C)Oc3ccc(NC(=O)Nc4ccc(C(F)(F)F)cc4)cc3C(=O)N([C@H](C)CO)C[C@@H]2C)cc1	miR-122 inh 31
COc1ccc(C#Cc2ccc3c(c2)O[C@H](CN(C)C)[C@@H](C)CN([C@@H](C)CO)S3(=O)=O)cc1	none
C[C@@H]1CN([C@@H](C)CO)C(=O)c2cc(-c3ccc(F)cc3)cnc2O[C@H]1CN(C)Cc1cccnc1	none
C[C@H](CO)N1C[C@H](C)[C@H](CN(C)C(=O)Nc2ccc3c(c2)OCO3)Oc2ncc(-c3ccccc3)cc2C1=O	none
CNC(=O)c1nnsc1S(=O)(=O)c1ccc(Cl)cc1	miR-122 inh 30.9
COCC(=O)N(C)C[C@@H]1Oc2cc(-c3ccccc3)ccc2S(=O)(=O)N([C@@H](C)CO)C[C@@H]1C	none
CCCNC(=O)N(C)C[C@@H]1Oc2ncc(C#C[C@@H](C)O)cc2C(=O)N([C@@H](C)CO)C[C@@H]1C	none
COCC(=O)N(C)C[C@H]1Oc2ncc(/C=C/c3ccccc3)cc2C(=O)N([C@H](C)CO)C[C@@H]1C	none
CN1CCN(c2ccc(Cl)cc2NC(=O)c2ccc(S(=O)(=O)N3CCCCCC3)cc2)CC1	miR-122 inh 40
C[C@@H]1CN([C@H](C)CO)C(=O)c2cc(-c3cccc(F)c3)cnc2O[C@H]1CN(C)Cc1ccncc1	none
COCC#Cc1cnc2c(c1)C(=O)N([C@H](C)CO)C[C@H](C)[C@@H](CN(C)Cc1ccccc1)O2	none
COc1ccc(CN(C)C[C@@H]2OCCCC[C@@H](C)Oc3ccc(NC(=O)c4ccccc4)cc3C(=O)N([C@H](C)CO)C[C@@H]2C)cc1	none
CCCNC(=O)N(C)C[C@H]1Oc2cc(C#Cc3cccc(F)c3)ccc2S(=O)(=O)N([C@H](C)CO)C[C@@H]1C	none
C[C@H](CO)N1C[C@H](C)[C@@H](CN(C)CC2CCCCC2)OCCCC[C@H](C)Oc2ccc(NC(=O)Nc3cccc4ccccc34)cc2C1=O	miR-122 inh 34
C[C@@H]1CN([C@@H](C)CO)C(=O)Cc2cc(NC(=O)C3CCCCC3)ccc2O[C@H]1CN(C)Cc1ccc(-c2ccccc2)cc1	miR-122 inh 33
COCC#Cc1ccc2c(c1)O[C@@H](CN(C)C(=O)COC)[C@H](C)CN([C@@H](C)CO)S2(=O)=O	none
C[C@H]1CN([C@@H](C)CO)C(=O)c2cccc(NC(=O)Nc3ccc4c(c3)OCO4)c2O[C@@H]1CN(C)CC1CCCCC1	none
CCCNC(=O)C[C@@H]1CC[C@@H]2[C@H](COc3ccc(NC(=O)Nc4c(C)noc4C)cc3C(=O)N2C)O1	none
C[C@@H]1CN([C@H](C)CO)C(=O)c2cc(C#Cc3ccc(F)cc3)cnc2O[C@@H]1CN(C)C(=O)c1ccccc1F	none
Cc1cc(C)cc(N=c2c([N+](=O)[O-])nn(-c3ccc4c(c3)OCCO4)n2O)c1	miR-122 inh 42
C[C@H]1CN([C@@H](C)CO)C(=O)c2cc(/C=C/c3ccccc3)cnc2O[C@@H]1CN(C)Cc1ccccc1F	none
CCC(=O)N(C)C[C@H]1Oc2cc(-c3cccc(C#N)c3)ccc2S(=O)(=O)N([C@@H](C)CO)C[C@H]1C	none
CC(=O)N(C)C[C@H]1Oc2cc(C#C[C@H](C)O)ccc2S(=O)(=O)N([C@@H](C)CO)C[C@H]1C	none
C[C@H](O)C#Cc1ccc2c(c1)O[C@H](CN(C)Cc1cncnc1)[C@H](C)CN([C@H](C)CO)S2(=O)=O	none
COc1ccc2[nH]c(C(=O)O)c(NS(=O)(=O)c3ccc(Cl)s3)c2c1	miR-122 inh 40
C[C@@H]1CN([C@H](C)CO)C(=O)c2cc(-c3ccc(F)cc3)cnc2O[C@H]1CN(C)Cc1ccc(C(=O)O)cc1	none
C[C@@H]1CN([C@@H](C)CO)S(=O)(=O)c2ccc(-c3ccc(F)cc3)cc2O[C@@H]1CN(C)C(=O)C1CCOCC1	none
C[C@@H]1CN([C@H](C)CO)C(=O)c2cc(-c3cccc(C(=O)N(C)C)c3)cnc2O[C@@H]1CN(C)CC1CC1	none
C[C@H](O)C#Cc1ccc2c(c1)O[C@@H](CN(C)CC1CCOCC1)[C@H](C)CN([C@@H](C)CO)S2(=O)=O	none
C[C@H]1CN([C@@H](C)CO)C(=O)c2cc(C#CC(C)(C)O)cnc2O[C@@H]1CN(C)C(=O)C1CC1	none
C[C@H]1CN([C@@H](C)CO)S(=O)(=O)c2ccc(-c3ccc(F)cc3)cc2O[C@@H]1CN(C)C(=O)C1CCOCC1	none
C[C@H](CO)N1C[C@H](C)[C@H](CN(C)C(=O)Nc2ccc3c(c2)OCO3)Oc2cc(C#Cc3ccccc3)ccc2S1(=O)=O	none
c1ccc(CCCNCCCn2cnc3c(OCc4ccccc4)ncnc32)cc1	miR-122 inh 33.5
C[C@H](CO)N1C[C@H](C)[C@H](CN(C)Cc2ccc(Cl)c(Cl)c2)Oc2c(NC(=O)Nc3ccc4c(c3)OCO4)cccc2C1=O	none

Assay outcomes deposited in PubChem by Broad Institute.
